Results as given in PubChem BioAssay.

Biological target: Voltage-gated potassium channel subunit beta-2 (Rattus norvegicus) (UniProt P62483)
Assay: enhancers of rat Kvbeta2 NADPH turnover – biochemical, NADPH fluorescence, primary screen (AID 623);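 further: fluorescence intensity change per second fitted from 20 to 320 s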
Details: Recombinant KvBeta, NADPH fluorescence decrease slope, 10 min; at 10 µM; stronger effect = lower value

Voltage-gated potassium channel subunit beta-2 (Rattus norvegicus), sequence (P62483 whole entry, looked up): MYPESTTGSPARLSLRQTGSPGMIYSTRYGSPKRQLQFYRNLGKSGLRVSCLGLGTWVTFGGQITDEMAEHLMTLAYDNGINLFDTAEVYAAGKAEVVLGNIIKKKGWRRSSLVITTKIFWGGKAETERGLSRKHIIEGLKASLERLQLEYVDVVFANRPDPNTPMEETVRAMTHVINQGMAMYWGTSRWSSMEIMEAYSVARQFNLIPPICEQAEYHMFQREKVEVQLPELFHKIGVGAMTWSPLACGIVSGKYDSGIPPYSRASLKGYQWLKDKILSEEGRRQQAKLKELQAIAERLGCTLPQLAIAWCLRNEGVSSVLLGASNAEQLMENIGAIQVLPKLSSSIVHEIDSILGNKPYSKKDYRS

NADPH fluorescence slope, inactive:
O=C(OCC(=O)c1cccs1)C1=COCCO1 -2.7e-05
Cc1ccc(-c2cn3cccnc3n2)cc1NC(=O)c1ccc(Br)o1 1.6e-06
Cc1cnc(NC(=O)CSc2nc3ccccc3c(=O)[nH]2)s1 5.1e-05
CCCCn1nnnc1NCc1cccs1 -1.2e-05
CCCOc1cccc(NC(=O)c2c(-c3ccccc3)noc2C)c1 5.8e-06
CCC(=O)N1C(=O)CCN(C(C)=O)c2ccccc21 2.5e-05
O=C(NCc1ccc2c(c1)OCO2)C1CCC(CNc2c(N3CCCCC3)c(=O)c2=O)CC1 (stereo not given) -4.4e-05
O=C(Cc1c(F)cccc1Cl)Nc1ccncc1 2.5e-05
CSc1nc(N2CCOCC2)c2ccccc2n1 -3.9e-05
Nc1ccc(-n2c(N)c(C(=O)NCc3ccc4c(c3)OCO4)c3nc4ccccc4nc32)cc1 -3e-05
COc1ccc(S(=O)(=O)Cc2ccc(C(=O)N3CCOCC3)o2)cc1 -2.5e-05
Cc1sc2nc(SCC(=O)N3CCN(CCO)CC3)n(-c3ccccc3)c(=O)c2c1C -4.5e-05
CCc1ccc(C2CC(c3cccc(OC)c3)n3nc(N)nc3N2)cc1 (stereo not given) -4e-05
CCCc1cc(C(=O)Nc2ccccc2C(=O)OC)no1 -3.3e-06
COc1cccc(C(=O)Nc2c(C(N)=O)oc3ccccc23)c1 -4.8e-05
Nc1nc2n(n1)C(c1cccc(Cl)c1)CC(c1ccc(F)cc1)N2 (stereo not given) -3.8e-05
O=C(O)C1CCCN1c1ncnc2c1oc1ccccc12 (stereo not given) -1.8e-05
Cc1cc(C)nc(NS(=O)(=O)c2ccc(NC(=O)Cn3c(=O)oc4ccccc43)cc2)n1 -4.3e-06
CCCCn1c(CN(C)Cc2ccccc2)nc2c1c(=O)n(C)c(=O)n2C -6.4e-05
Oc1cccc(Nc2nc(NCC3CCCO3)c3ccccc3n2)c1 (stereo not given) 2.9e-05
Cc1ccc(-n2c(SCC3CCCCO3)nnc2-c2ccco2)cc1 (stereo not given) -4.4e-05
Cc1ccc(S(=O)(=O)NCCSc2nnnn2-c2ccc(C(N)=O)cc2)cc1 4.8e-06
CCN1CCN(CCNC(=O)c2cn(C(C)c3ccccc3F)nn2)CC1 (stereo not given) -1.9e-05
C(#Cc1ccccc1)Cn1nnc2ccccc21 -2.1e-05
Cc1nccn1CCCN1C(=O)OC2(CCCCC2)C1(C)O (stereo not given) -3.8e-05
CCOc1cc2[nH]c(=S)n(CC3CCCO3)c(=O)c2cc1OCC (stereo not given) 4e-05
Cc1ccccc1Cn1ccc(NC(=O)c2cnn3c(C(F)(F)F)cc(-c4ccco4)nc23)n1 -5.8e-05
O=C1c2ccccc2C(Nc2ccc3nc(-c4cccnc4)[nH]c3c2)N1Cc1ccco1 (stereo not given) -3.1e-06
CCOc1ccc(N(CC(=O)NC2CCCC(C)C2C)S(=O)(=O)c2c(C)noc2C)cc1 (stereo not given) 7.5e-06
CCOC(=O)Cn1ncc(-c2ccccc2)c1N 2.4e-05
CS(=O)(=O)N(CC(=O)Nc1cccc(F)c1)Cc1ccccc1 -3.7e-05
Cc1cc(/C=N/n2cnnc2)c(C)n1-c1cccc(Cl)c1 -3.8e-05
CCOC(=O)c1[nH]c(C)c(C(=O)Nc2ccc(C)cc2C)c1C -1.3e-05
CCOC(=O)n1c(SCC(=O)N(CC)CC)nc2ccccc21 -4.3e-05
CCNc1ccc2c(Cl)cc(=O)oc2c1 -3e-05
COCCCNC(=O)CCCn1c(=O)c2ccccc2n(CC(=O)Nc2c(C)cccc2C)c1=O 2.2e-05
CC(=O)NC(C)C(=O)OCC(=O)Nc1ccc(Br)cc1 (stereo not given) -5.1e-06
O=C1c2ccccc2C(Nc2ccc(F)cc2F)N1CCN1CCOCC1 (stereo not given) -3.1e-05
COC(=O)[C@H](CCSC)NC(=O)Nc1cc(C)ccc1C -3.2e-05
CC(=O)Nc1ccc(NC(=O)C(C)Oc2ccccc2F)cc1 (stereo not given) 1.9e-05

Biological target: Alpha-2C adrenergic receptor (Homo sapiens) (UniProt P18825)
Assay: compounds altering alpha2C-coupled GIRK flux – cell-based, HEK293 alpha2C/GIRK1/2, thallium flux, primary screen (AID 624;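 active means fluorescence slope after compound addition differing from the mean of all screened samples at 99.7% confidence, in either direction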;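 further: slope of fluorescence ratio to pre-addition baseline per second over 15 to 24 s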)
Details: thallium flux BTC fluorescence, at 10 µM, actives lie on both sides

Alpha-2C adrenergic receptor (Homo sapiens), sequence (P18825 whole entry, looked up): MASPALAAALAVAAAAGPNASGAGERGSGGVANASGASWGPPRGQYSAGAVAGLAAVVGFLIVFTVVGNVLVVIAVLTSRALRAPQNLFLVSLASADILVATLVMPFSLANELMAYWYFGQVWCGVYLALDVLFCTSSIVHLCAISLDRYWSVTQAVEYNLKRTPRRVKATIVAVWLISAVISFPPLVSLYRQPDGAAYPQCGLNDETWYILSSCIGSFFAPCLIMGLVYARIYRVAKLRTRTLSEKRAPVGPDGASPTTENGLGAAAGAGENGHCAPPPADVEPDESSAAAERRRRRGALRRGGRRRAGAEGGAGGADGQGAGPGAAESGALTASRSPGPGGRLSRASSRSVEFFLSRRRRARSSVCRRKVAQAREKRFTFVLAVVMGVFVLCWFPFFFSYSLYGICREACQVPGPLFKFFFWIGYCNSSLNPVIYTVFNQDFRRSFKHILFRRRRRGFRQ

slope, inactive:
O=C(OCC(=O)c1cccs1)C1=COCCO1 0.00586
Cc1ccc(-c2cn3cccnc3n2)cc1NC(=O)c1ccc(Br)o1 0.00595
Cc1cnc(NC(=O)CSc2nc3ccccc3c(=O)[nH]2)s1 0.00477
CCCCn1nnnc1NCc1cccs1 0.00631
CCCOc1cccc(NC(=O)c2c(-c3ccccc3)noc2C)c1 0.00598
CCC(=O)N1C(=O)CCN(C(C)=O)c2ccccc21 0.0091
O=C(NCc1ccc2c(c1)OCO2)C1CCC(CNc2c(N3CCCCC3)c(=O)c2=O)CC1 (stereo not given) 0.00656
O=C(Cc1c(F)cccc1Cl)Nc1ccncc1 0.00621
CSc1nc(N2CCOCC2)c2ccccc2n1 0.00469
Nc1ccc(-n2c(N)c(C(=O)NCc3ccc4c(c3)OCO4)c3nc4ccccc4nc32)cc1 0.00435
COc1ccc(S(=O)(=O)Cc2ccc(C(=O)N3CCOCC3)o2)cc1 0.0067
Cc1sc2nc(SCC(=O)N3CCN(CCO)CC3)n(-c3ccccc3)c(=O)c2c1C 0.00574
CCc1ccc(C2CC(c3cccc(OC)c3)n3nc(N)nc3N2)cc1 (stereo not given) 0.00641
CCCc1cc(C(=O)Nc2ccccc2C(=O)OC)no1 0.0059
COc1cccc(C(=O)Nc2c(C(N)=O)oc3ccccc23)c1 0.00682
Nc1nc2n(n1)C(c1cccc(Cl)c1)CC(c1ccc(F)cc1)N2 (stereo not given) 0.00636
O=C(O)C1CCCN1c1ncnc2c1oc1ccccc12 (stereo not given) 0.00455
Cc1cc(C)nc(NS(=O)(=O)c2ccc(NC(=O)Cn3c(=O)oc4ccccc43)cc2)n1 0.00665
CCCCn1c(CN(C)Cc2ccccc2)nc2c1c(=O)n(C)c(=O)n2C 0.00658
Oc1cccc(Nc2nc(NCC3CCCO3)c3ccccc3n2)c1 (stereo not given) 0.00401
Cc1ccc(-n2c(SCC3CCCCO3)nnc2-c2ccco2)cc1 (stereo not given) 0.00422
Cc1ccc(S(=O)(=O)NCCSc2nnnn2-c2ccc(C(N)=O)cc2)cc1 0.00721
CCN1CCN(CCNC(=O)c2cn(C(C)c3ccccc3F)nn2)CC1 (stereo not given) 0.00807
C(#Cc1ccccc1)Cn1nnc2ccccc21 0.00582
Cc1nccn1CCCN1C(=O)OC2(CCCCC2)C1(C)O (stereo not given) 0.00543
CCOc1cc2[nH]c(=S)n(CC3CCCO3)c(=O)c2cc1OCC (stereo not given) 0.00618
Cc1ccccc1Cn1ccc(NC(=O)c2cnn3c(C(F)(F)F)cc(-c4ccco4)nc23)n1 0.00253
O=C1c2ccccc2C(Nc2ccc3nc(-c4cccnc4)[nH]c3c2)N1Cc1ccco1 (stereo not given) 0.00653
CCOc1ccc(N(CC(=O)NC2CCCC(C)C2C)S(=O)(=O)c2c(C)noc2C)cc1 (stereo not given) 0.00653
CCOC(=O)Cn1ncc(-c2ccccc2)c1N 0.0046
CS(=O)(=O)N(CC(=O)Nc1cccc(F)c1)Cc1ccccc1 0.00637
Cc1cc(/C=N/n2cnnc2)c(C)n1-c1cccc(Cl)c1 0.00449
CCOC(=O)c1[nH]c(C)c(C(=O)Nc2ccc(C)cc2C)c1C 0.00666
CCOC(=O)n1c(SCC(=O)N(CC)CC)nc2ccccc21 0.00594
CCNc1ccc2c(Cl)cc(=O)oc2c1 0.00496
COCCCNC(=O)CCCn1c(=O)c2ccccc2n(CC(=O)Nc2c(C)cccc2C)c1=O 0.00674
CC(=O)NC(C)C(=O)OCC(=O)Nc1ccc(Br)cc1 (stereo not given) 0.00449
O=C1c2ccccc2C(Nc2ccc(F)cc2F)N1CCN1CCOCC1 (stereo not given) 0.00478
COC(=O)[C@H](CCSC)NC(=O)Nc1cc(C)ccc1C 0.00712
CC(=O)Nc1ccc(NC(=O)C(C)Oc2ccccc2F)cc1 (stereo not given) 0.00945
